A549 tox: counter-screen for Nrf2 inhibitors: cytotoxicity in A549 cells; 0.16% of 390,000 active; AID 504648; A549 ARE-Fluc cells, CellTiter-Fluor viability, 18-24 h; Potency, µM (doses to about 46 µM), for the others: at the top dose activity change, negative = cytotoxicity, actives largely listed as inhibitors; further: on the % scale 0 is the no-effect control and ±100 the full control effect
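Cytotoxicity counterscreen: CellTiter-Fluor fluorescence was measured in A549 ARE_Fluc cells after 18-24 h of compound exposure in a concentration series. The subsequent BugLite luminescent read reports ARE-luciferase activity.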
HepG2 viability: counter-screen for TGF-b inhibitors: cytotoxicity in HepG2 cells | 0.76% of 410,000 active | HepG2 CAGA-GFP viability, ATP luminescence, 18 h | Potency, µM (top dose mostly 46.1 µM), for inactives: at the top dose activity change, negative = cytotoxicity, most hits filed as cytotoxic
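HepG2 CAGA-GFP cells (1000/well, DMEM with 1% FBS) received compound, then TGF-beta at 500 pg/mL final, and were incubated 18 hours at 37 degrees C. Viability was read by CellTiter-Glo luminescence. Media-only wells were set as complete cell-killing and DMSO as no toxicity.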
ATXN2 expr inh: reduces ATXN2 reporter expression in HEK-293 cells; Potency, µM (series often up to 57 µM), without a hit: top-dose activity change, negative = inhibition, usual class: inhibitors; HEK-293 ATXN2-luciferase reporter, luminescence, 24 h; 0.72% of 360,000 active; further: on the % scale 0 is the no-effect control and ±100 the full control effect; nearly all actives have a fitted effect of over 55% in size
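ATXN2-luciferase reporter cells (luciferase flanked by upstream and downstream ATXN2 gene portions) were treated 24 h at 37 °C with compounds at up to 57 uM. SteadyGlo luminescence gave expression; GF-AFC fluorescence gave viability.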
TGFb inhibitor: TGF-b pathway inhibition; Potency, µM (highest dose often 46.1 µM), inactives show top-dose activity, negative = inhibition, actives largely listed as inhibitors; 1.2% of 410,000 active; AID 588855; HepG2 CAGA-GFP TGF-b/SMAD3 reporter, GFP fluorescence, 18 h; TGF-beta stimulated, 500 pg/mL final; further: on the % scale 0 is the no-effect control and ±100 the full control effect; nearly all actives have a fitted effect of over 65% in size
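HEPG2 CAGA-GFP reporter cells (1000/well, DMEM with 1% FBS) received compounds, then recombinant TGF-beta at 500 pg/mL final for 18 hours at 37 degrees C. Per-cell GFP summed per well was normalised to unstimulated and stimulated DMSO controls before curve fitting.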
ATXN viability: cell viability loss in ATXN counter-screen | AID 651635 | S2 cells (HEK-293 line with an ATXN2-luciferase reporter) viability, CellTiter-Fluor protease fluorescence, 24 h | Potency, µM (top dose mostly 56.7 µM), actives largely listed as cytotoxic | 0.49% of 400,000 active; further: nearly all actives have a fitted effect of over 40% in size
Nrf2 inh: inhibitors of Nrf2 signaling | A549 ARE-Fluc reporter, luciferase luminescence, 18-24 h | Potency, µM (doses to about 46 µM), for the others: top-dose activity change, negative = inhibition, most hits filed as inhibitors | 2.1% of 360,000 active | AID 504444; further: on the % scale 0 is the no-effect control and ±100 the full control effect; nearly all actives have a fitted effect of over 60% in size
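Nrf2 activity is the BugLite luminescence, read 15 min after reagent at room temperature, following CellTiter-Fluor cytotoxicity readout (30 min, 37C). Compound titrations were applied for 18-24 h to 5000 A549 ARE_Fluc cells/well in 5% FBS OPTI-MEM.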
Starred values were filed as active, the others as inactive; i = inactive; u = inconclusive; x = no result shown; ! = not confirmed by another sample; [ ] = remark or other dose. Sampled rows, rich in hits. Any-hit rate of the full collection: about 3.8%. The call rests on the fitted dose curve; in most records, active means well fitted curve in the direction sought with a large enough effect; inconclusive means small, poorly fitted or top-dose-only effect, or another doubt; inactive means no such curve, though single readings can be large; an effect the other way counts as inactive or inconclusive. Potency means the concentration at half of the fitted maximal effect.

SMILES | A549 tox | HepG2 viability | ATXN2 expr inh | TGFb inhibitor | ATXN viability | Nrf2 inh
NC(=O)c1cc([N+](=O)[O-])ccc1NCc1ccc(N)cc1 | u | 6% | 3.5µM* | u | i | 9.2µM*
c1ccc2c(c1)Nc1cc3ccccc3cc1S2 | 5% | -4% | 11% | -2% | i | u
COc1ccc(NC(=O)CN(C)C(=O)C(Sc2ccccc2)c2ccccc2)cc1 (stereo unspecified) | -12% | -28% | -6% | u | i | -17%
Cc1ccc(-c2c3c(=O)n(C)c(=O)n(C)c3c3n2-c2ccccc2NC3c2ccc(C)cc2O)cc1 (stereo unspecified) | 16% | -97% | u | 6.3µM* | u | u
CCOC(=O)Cc1csc(NC(=S)NC(=O)c2ccc(C)cc2)n1 | -10% | 2% | x | -6% | u | 2.1µM*
COc1ccc(/C=C(\NC(=O)c2ccccc2)C(=O)NC2CCCCC2)cc1 | 0% | 2% | x | -7% | x | 3%
CCOc1ccc(C(=O)NCCn2cc(SCC(=O)Nc3ccccc3)c3ccccc32)cc1 | -10% | -14% | u | 10µM* | u | u
CCOc1ccc(NC(=O)CN2CCN(CC(=O)Nc3cccc(F)c3)CC2)cc1 | 0% | 8% | 2% | -19% | i | 12%
Cn1cc([N+](=O)[O-])c(C(=O)Nc2ccc(-c3nc4ccccc4o3)cc2)n1 | 0% | 11% | x | u | i | 0%
CCCC[C@@H]1Cc2[nH][nH]c(=O)c2[C@H](c2ccc(C(C)C)cc2)O1 | x | x | 10% | x | i | x
CCN(CC)CCNC(=O)c1[nH]c2ccccc2c1Sc1ccc(Cl)cc1 | -1% | 14µM* | u | u | x | -20%
COc1ccc(OC)c(/C=C/c2nc3ccccc3nc2C)c1 | x | 16% | x | -2% | x | x
COc1ccc(-c2cc(C(=O)N/N=C/c3ccc4c(c3)OCO4)c3ccccc3n2)c(OC)c1 | -15% | 11µM* | 120% | -1% | i | 93%
COc1cc(/C=N\NC(=O)c2cccnc2)ccc1OC(=O)c1ccccc1Cl | -5% | 5% | 4% | 1% | u | 15µM*
O=C(c1ccco1)N1N=C(c2ccc(Cl)cc2)CC1(O)C(F)(F)F (stereo unspecified) | -3% | -16% | -10% | -10% | i | -1%
N#C/C(=N\Nc1cccc(F)c1)C(=O)C1CC1 | u | -1% | x | -19% | i | 21µM*
O=C(Cn1c(=O)n(CCc2ccccc2)c(=O)c2cccnc21)Nc1ccc(F)cc1 | 1% | -1% | 0% | u | i | 2%
C#CCOCCOCCOCCNc1nc(N2CCN(C(=O)CCCCCCCCCCNC(=O)[C@@H](CCSC)n3cc(CCO)nn3)CC2)nc(N2CCN(C(=O)CCCCCCCCCCNC(=O)[C@H]([C@@H](C)CC)n3cc(CCCCCN)nn3)CC2)n1 | u | -101% | 28µM* | u | 14µM* | u
CCC(c1nnnn1CCc1ccccc1)N(Cc1ccco1)Cc1cc2cc(C)cc(C)c2[nH]c1=O (stereo unspecified) | u | 11% | -26% | u | i | u
O=C(CC1C(=O)NCCN1CC1CCCCC1)NCc1ccccc1Cl (stereo unspecified) | -1% | -1% | x | 1% | i | 0%
Cc1ccc(CC(=O)Nc2cc(C)ccn2)cc1 | 6% | -5% | 8% | -11% | i | u
O=C1NC(=S)S/C1=C/c1ccc(N2CCOCC2)o1 | 21µM* | -35% | 9% | -3% | x | 19%
CCOC(=O)c1c(C)nc2c(c1-c1cc(OC)ccc1OC)C(=O)CC(C)(C)C2 | 4% | -14% | x | -4% | i | 2%
O=[N+]([O-])c1cccnc1N1CCC(c2cc(-c3ccc(Cl)cc3Cl)n[nH]2)CC1 | u | -96% | u | -15% | i | 18µM*
CCn1c(/C=C/c2ccc(O)c(O)c2)nc2ccccc2c1=O | -6% | -36% | x | u | i | 13%
SMILES | A549 tox | HepG2 viability | ATXN2 expr inh | TGFb inhibitor | ATXN viability | Nrf2 inh
CCOc1ccccc1CNC(=O)C1CCCN(c2nnc(C)c3c(C)n(-c4ccccc4)nc23)C1 (stereo unspecified) | u | 0% | u | u | 7.9µM* | 23µM*!
Cc1cccc(/C=N/Nc2ccc3ccccc3n2)c1 | -9% | -68% | x | u | i | u
COc1ccc(C(CCNCc2ccc(OC(C)C)cc2)c2ccccc2OC)cc1 (stereo unspecified) | u | 11µM* | x | 14µM* | 14µM* | u
Cn1c(NC(=O)c2ccc(F)cc2)nc2ccccc21 | -12% | -33% | 19% | -16% | i | u
C=CCOc1c(Br)cc(CNc2ccc(NC(=O)CCC)cc2)cc1OCC | -17% | 1% | -18% | -4% | i | 15µM*
O=C(c1ccc(N2CCCCC2)c([N+](=O)[O-])c1)N(Cc1ccccc1)c1ccccn1 | -8% | -8% | -13% | -5% | i | 16µM*
CCS(=O)(=O)c1nnnn1-c1ccccc1S(C)(=O)=O | -25% | -2% | -26% | 11µM* | u | -17%
CCCNC(=S)N1CCN(c2nc(-c3ccc(C)cc3)cs2)CC1 | -16% | -25% | u | u | i | 23µM*
O=C(/C(N=Nc1cccc(C(F)(F)F)c1)=C(/O)c1cccs1)C(F)(F)F | -11% | -41% | u | 13µM* | u | 2%
Cc1nc(-c2ccc(S(=O)(=O)N3CCN(C(c4ccccc4)c4ccccc4)CC3)s2)cs1 | 8% | 13% | -19% | 4% | i | 3%
Cc1cccc(C)c1Nc1c(-c2ccsc2)nc2ccc(Cl)cn12 | -6% | -2% | 2% | 7% | i | -18%
Cc1cccc(N2CCN(C(=O)C3CCCN(S(=O)(=O)c4ccc(Br)s4)C3)CC2)c1C (stereo unspecified) | -6% | -26% | x | u | x | 10µM*
COc1ccc(C(=O)C[n+]2cc(-c3ccc(OC)cc3)n3c2CCCC3)cc1 | -9% | -10% | -18% | -1% | u | 8.2µM*
CC(=O)Nc1c(Br)cc2c(c1Br)C(=O)c1ccccc1-2 | 1% | 2% | 9% | 1% | u | 8%
CCn1c(=O)sc2cc(NS(=O)(=O)c3ccc(F)c(C)c3)ccc21 | -3% | -28% | x | u | x | 18µM*
Cc1ccc(O)c(-c2cc(-c3ccccc3C)[nH]n2)c1 | u | 11µM* | 2% | u | u | -28%
CCc1ccc(CN2CCCC(CCC(=O)N3CCN(c4ccccn4)CC3)C2)o1 (stereo unspecified) | 0% | -27% | x | u | i | 5%
